# PubChem BioAssay (NCATS)
# Unmarked numbers belong to inactive results. Inconclusive results are not listed. Active and inactive are the calls of the source. Unless noted, calls follow the shape of the dose curve; as a rule, active = well fitted curve in either direction with a large enough effect (not every such curve was filed as active); inconclusive = small, poorly fitted or top-dose-only effect, or another doubt; inactive = flat fitted curve, though single readings scatter.
# Columns and labels:
# [1] = molecular target: Lysosomal acid glucosylceramidase (Homo sapiens) (UniProt P04062); assay: Glucocerebrosidase-p2 (AID 348; in the data active = potency below about 10 µM; also: potency is read from the fitted curve at half-maximal effect); details: purified GBA, blue fluorogenic substrate, 40 min
# Procedure, shortened: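 Compounds titrated from 0.6 nM upwards against 0.2 nM enzyme in pH 5.9 citric acid/KH2PO4, taurocholate, tween-20; blue fluorogenic substrate 80 uM, 40 min room temperature, stopped and read Ex 365/Em 440 for AC50.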
# [2] = AP1 Signaling Pathway (AID 357); details: ME-180 AP-1-bla reporter, EGF-induced, beta-lactamase ratio, 5 h; at 7.69 µM (top of the series) unless noted;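 also: ME-180 reporter cells stimulated with EGF at its EC50 level; % is scaled to controls: 0 for no effect and ±100 for the full control effect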
# Procedure, shortened: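 First, ME-180 AP-1-bla cells were cultured overnight at 37 °C in low-serum Opti-MEM. Next, titrated compounds with EC50 EGF were incubated 5 hours. Finally, CCF4 was added for 2.5 hours and the 460/530 nm ratio recorded.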
# [3] = molecular target: Cytochrome P450 1A2 (Homo sapiens) (UniProt P05177); assay: p450-cyp1a2 (AID 410; calls by dose curve; also: potency is read from the fitted curve at half-maximal effect;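 as to activity change, negative = inhibition: -100% = full effect of reference inhibitor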); details: recombinant CYP1A2, luciferin-ME demethylation, luminescence; series mostly up to 11.4 µM
# Procedure, shortened: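 Luminescent readout of luciferin formed from Luciferin-ME by human CYP1A2; data normalized against complete inhibition by 57 uM furafylline. Enzyme 20nM, substrate 100uM at Km, 100mM KPO4 buffer, 60 min reaction at room temperature.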
# [4] = NFAT Signaling Pathway (AID 444); details: Jurkat NFAT-bla M1, carbachol, beta-lactamase ratio, 5 h; at 7.69 µM (top of the series) unless noted;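 also: carbachol stimulus at about its EC50 of 1 µM final; % is scaled to controls: 0 for no effect and ±100 for the full control effect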
# Procedure, shortened: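 Jurkat cells carrying an NFAT-driven β-lactamase reporter and co-transfected muscarinic M1 receptor were treated with compound plus carbachol (1 uM final, an EC50 level) for 5 h at 37 °C. CCF4 loading followed for 1 h at RT; 460/530 nm ratio gave %activity.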
# [5] = Stat Signaling Pathway (AID 446); details: ME-180 SIE beta-lactamase reporter, IL-6 stimulated, 5 h; at 7.69 µM (top of the series) unless noted;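 also: ME-180 cervical cancer cells given 40 pM IL-6 alongside compound; SIE-controlled beta-lactamase reporter measured as 460/530 nm FRET emission ratio; % is scaled to controls: 0 for no effect and ±100 for the full control effect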
# Procedure, shortened: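 ME-180 cells carrying a SIE-driven beta-lactamase reporter are stimulated with 40 pM IL-6 for 5 h at 37C in the presence of compound. The 460/530 nm FRET substrate ratio is read after 2.5 h at RT. Data are normalised to 300 pM IL-6 and to 125 nM JAK inhibitor controls.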
# [6] = molecular target: Glucocorticoid receptor (Homo sapiens) (UniProt P04150); assay: GR-GFP Redistribution (AID 450;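 active = compounds whose dose series gives a full or clear partial fitted curve of increased nuclear translocation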; also: potency is read from the fitted curve at half-maximal effect); details: U2OS GR-GFP nuclear translocation, laser cytometry, 2 h
# [7] = molecular target: 3',5'-cyclic-AMP phosphodiesterase 4B (Homo sapiens) (UniProt Q07343); assay: qHTS Assay for Inhibitors of PDE-IV (AID 607; active = well fitted activation curve with a large enough effect in the main read-out, with a control signal flat, not every such curve was filed as active; also: % of control where 0% means no effect); details: HEK293 ACTOne CNG channel cells, membrane potential fluorescence; series mostly up to 22.9 µM
# Procedure, shortened: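 HEK293 ACTOne cells with CNG channel (1000/well), endogenous PDE4; membrane potential dye, compounds up to 22.9 uM final. Fluorescence Ex 535/Em 590; RO 20-1724 (100 uM final) as reference.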
# [8] = molecular target: Cytochrome P450 2D6 (Homo sapiens) (UniProt P10635); assay: qHTS Assay for Inhibitors and Substrates of Cytochrome P450 2D6 (AID 891; active = well fitted curve in the direction sought with a large enough effect; an effect the other way counts as inactive or inconclusive; also: nearly all actives have a fitted effect of over 60% in size; also: potency is read from the fitted curve at half-maximal effect); details: recombinant CYP2D6, luciferin-ME EGE luminescence; series mostly up to 11.4 µM
# Procedure, shortened: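 Human CYP2D6 (5 nM) with 30 uM Luciferin-ME EGE (at Km) in 100 mM KPO4, compound preincubated 10 min, then NADPH regeneration system for 60 min at room temperature. Luciferin read by luminescence; normalized to 1.43 uM quinidine.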
# [9] = molecular target: Cytochrome P450 2C19 (Homo sapiens) (UniProt P33261); assay: qHTS Assay for Inhibitors and Substrates of Cytochrome P450 2C19 (AID 899; active = well fitted curve in the direction sought with a large enough effect; an effect the other way counts as inactive or inconclusive; also: nearly all actives have a fitted effect of over 60% in size; also: potency is read from the fitted curve at half-maximal effect); details: recombinant CYP2C19, luciferin-H EGE luminescence; series mostly up to 11.4 µM
# Procedure, shortened: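 NADPH-dependent conversion of Luciferin-H EGE (10uM, at KM) by 5nM enzyme in 50mM KPO4, 60 min at 37C following 10 min compound preincubation. Stopped with luciferin detection buffer; luminescence read after 20 min.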
# [10] = molecular target: Glucocorticoid receptor (Homo sapiens) (UniProt P04150); assay: GR-EFC Redistribution (AID 451; calls by dose curve; also: potency is read from the fitted curve at half-maximal effect); details: CHO-K1 GR-EFC translocation, beta-gal luminescence, 2 h
# Procedure, shortened: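 CHO-K1 cells stably expressing nuclear-localized β-gal enzyme acceptor and GR fused C-terminally to the enzyme donor fragment; ligand-driven nuclear translocation restores β-gal by complementation. Compounds titrated up to 46 uM final, 2 h at 37 °C; luminescence read.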
# [11] = molecular target: Mitogen-activated protein kinase 10 (Mus musculus) (UniProt Q61831); assay: JNK3 AlphaScreen Assay (AID 530); details: JNK3 lysate, c-Jun phosphorylation; series mostly up to 57.1 µM;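 also: kinase came from lysate of stimulated human HepG2 cells; signal reports phosphorylation of biotinylated GST-cJun 1-79 at Ser73 with 10 µM ATP; % is scaled to controls: 0 for no effect and ±100 for the full control effect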
# Procedure, shortened: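 Inhibitors reduce antibody binding to phosphorylated biotin-cJun, lowering AlphaScreen luminescence. Lysates from HepG2 cells pre-activated by IL-1beta plus TNF-alpha supplied JNK3; compounds were titrated.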
# [12] = molecular target: Cytochrome P450 3A4 (Homo sapiens) (UniProt P08684); assay: qHTS Assay for Activators of Cytochrome P450 3A4 (AID 885; active = well fitted curve in the direction sought with a large enough effect; an effect the other way counts as inactive or inconclusive; also: nearly all actives have a fitted effect of over 65% in size); details: recombinant CYP3A4, Luciferin-PPXE luminescence, 60 min; series mostly up to 57.1 µM
# Procedure, shortened: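 Human CYP3A4 (20 nM) with Luciferin-PPXE at 25 uM (its KM) in 200 mM KPO4; 10 min compound preincubation, then NADPH regeneration and 60 min reaction at RT. Luciferin read by luminescence; normalized to 57 uM ketoconazole full inhibition.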
# [13] = molecular target: Cytochrome P450 3A4 (Homo sapiens) (UniProt P08684); assay: qHTS Assay for Inhibitors and Substrates of Cytochrome P450 3A4 (AID 884; active = well fitted curve in the direction sought with a large enough effect; an effect the other way counts as inactive or inconclusive; also: potency is read from the fitted curve at half-maximal effect; nearly all actives have a fitted effect of over 50% in size); details: recombinant CYP3A4, Luciferin-PPXE luminescence; series mostly up to 57.1 µM
# Procedure, shortened: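 20 nM human CYP3A4 with 25 uM Luciferin-PPXE (at KM) in 200 mM KPO4, preincubated 10 min with compound; NADPH regeneration started a 60 min RT reaction. Luciferin detected by luminescence, normalized to 57 uM ketoconazole as full inhibition.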
# Sequence of Glucocorticoid receptor (Homo sapiens) (P04150 whole entry, looked up, the tested form may be a part): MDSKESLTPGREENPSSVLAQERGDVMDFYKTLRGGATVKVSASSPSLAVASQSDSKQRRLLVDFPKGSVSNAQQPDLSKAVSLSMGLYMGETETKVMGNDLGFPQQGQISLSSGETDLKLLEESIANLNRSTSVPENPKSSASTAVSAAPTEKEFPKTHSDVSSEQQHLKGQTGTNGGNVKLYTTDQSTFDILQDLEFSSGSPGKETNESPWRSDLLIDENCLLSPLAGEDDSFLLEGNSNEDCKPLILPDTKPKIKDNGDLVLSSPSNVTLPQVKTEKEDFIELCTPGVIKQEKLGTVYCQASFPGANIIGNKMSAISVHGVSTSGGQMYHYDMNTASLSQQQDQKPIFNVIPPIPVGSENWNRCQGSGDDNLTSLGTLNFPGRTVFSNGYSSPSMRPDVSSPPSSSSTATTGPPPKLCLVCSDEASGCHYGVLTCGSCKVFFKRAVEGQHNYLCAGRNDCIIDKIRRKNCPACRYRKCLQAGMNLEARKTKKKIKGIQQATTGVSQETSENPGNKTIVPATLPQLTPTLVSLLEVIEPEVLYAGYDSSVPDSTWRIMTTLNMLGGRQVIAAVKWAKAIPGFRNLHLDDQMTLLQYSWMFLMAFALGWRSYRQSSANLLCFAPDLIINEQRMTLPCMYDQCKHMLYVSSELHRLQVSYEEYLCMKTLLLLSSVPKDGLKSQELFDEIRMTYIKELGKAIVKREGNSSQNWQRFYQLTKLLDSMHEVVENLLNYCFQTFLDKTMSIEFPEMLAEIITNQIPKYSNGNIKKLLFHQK
# Sequence of 3',5'-cyclic-AMP phosphodiesterase 4B (Homo sapiens) (Q07343 whole entry, looked up): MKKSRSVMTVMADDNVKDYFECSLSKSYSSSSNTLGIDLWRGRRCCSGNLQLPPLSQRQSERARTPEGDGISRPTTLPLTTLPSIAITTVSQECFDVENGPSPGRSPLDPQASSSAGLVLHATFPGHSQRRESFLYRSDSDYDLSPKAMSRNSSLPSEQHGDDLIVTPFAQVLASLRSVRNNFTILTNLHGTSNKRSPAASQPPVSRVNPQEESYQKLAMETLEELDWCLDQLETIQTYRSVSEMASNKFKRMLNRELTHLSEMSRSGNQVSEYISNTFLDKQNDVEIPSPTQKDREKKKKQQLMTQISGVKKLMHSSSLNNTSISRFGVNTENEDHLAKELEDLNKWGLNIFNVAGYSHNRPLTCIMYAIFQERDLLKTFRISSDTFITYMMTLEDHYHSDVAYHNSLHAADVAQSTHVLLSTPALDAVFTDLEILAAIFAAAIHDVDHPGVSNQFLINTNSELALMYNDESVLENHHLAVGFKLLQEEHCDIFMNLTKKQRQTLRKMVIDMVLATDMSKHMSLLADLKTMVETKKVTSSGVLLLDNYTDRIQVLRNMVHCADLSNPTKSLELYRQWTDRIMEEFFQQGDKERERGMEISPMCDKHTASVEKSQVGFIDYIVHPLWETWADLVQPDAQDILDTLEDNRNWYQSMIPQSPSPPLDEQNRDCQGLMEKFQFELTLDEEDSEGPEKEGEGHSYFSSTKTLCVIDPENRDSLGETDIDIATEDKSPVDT
# Sequence of Cytochrome P450 3A4 (Homo sapiens) (P08684 whole entry, looked up): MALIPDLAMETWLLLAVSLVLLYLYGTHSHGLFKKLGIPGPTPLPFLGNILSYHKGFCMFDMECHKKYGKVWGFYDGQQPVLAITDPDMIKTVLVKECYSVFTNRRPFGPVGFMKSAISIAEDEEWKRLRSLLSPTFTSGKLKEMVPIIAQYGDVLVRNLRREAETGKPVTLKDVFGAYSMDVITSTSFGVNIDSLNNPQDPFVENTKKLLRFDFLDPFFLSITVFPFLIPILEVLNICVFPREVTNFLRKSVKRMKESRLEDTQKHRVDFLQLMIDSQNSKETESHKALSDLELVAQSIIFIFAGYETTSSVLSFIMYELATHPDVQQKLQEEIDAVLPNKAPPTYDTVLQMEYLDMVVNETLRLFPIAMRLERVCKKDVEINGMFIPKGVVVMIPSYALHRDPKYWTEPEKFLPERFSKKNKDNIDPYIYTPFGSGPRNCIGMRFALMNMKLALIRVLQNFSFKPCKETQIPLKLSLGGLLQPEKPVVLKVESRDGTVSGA
# Sequence of Lysosomal acid glucosylceramidase (Homo sapiens) (P04062 whole entry, looked up): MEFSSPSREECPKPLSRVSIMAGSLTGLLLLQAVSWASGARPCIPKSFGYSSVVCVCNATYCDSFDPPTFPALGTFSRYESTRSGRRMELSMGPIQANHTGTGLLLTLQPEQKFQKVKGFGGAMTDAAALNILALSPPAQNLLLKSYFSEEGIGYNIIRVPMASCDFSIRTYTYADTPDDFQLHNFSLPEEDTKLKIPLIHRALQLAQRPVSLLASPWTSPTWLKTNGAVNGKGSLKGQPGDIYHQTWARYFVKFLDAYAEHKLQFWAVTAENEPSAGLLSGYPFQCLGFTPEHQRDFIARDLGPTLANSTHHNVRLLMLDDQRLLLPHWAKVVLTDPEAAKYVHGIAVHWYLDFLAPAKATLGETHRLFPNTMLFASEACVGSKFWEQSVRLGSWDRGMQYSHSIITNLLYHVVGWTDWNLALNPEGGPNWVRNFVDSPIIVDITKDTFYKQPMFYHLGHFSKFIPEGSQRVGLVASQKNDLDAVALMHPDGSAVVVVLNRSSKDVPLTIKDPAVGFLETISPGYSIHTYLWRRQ
# Sequence of Cytochrome P450 2C19 (Homo sapiens) (P33261 whole entry, looked up): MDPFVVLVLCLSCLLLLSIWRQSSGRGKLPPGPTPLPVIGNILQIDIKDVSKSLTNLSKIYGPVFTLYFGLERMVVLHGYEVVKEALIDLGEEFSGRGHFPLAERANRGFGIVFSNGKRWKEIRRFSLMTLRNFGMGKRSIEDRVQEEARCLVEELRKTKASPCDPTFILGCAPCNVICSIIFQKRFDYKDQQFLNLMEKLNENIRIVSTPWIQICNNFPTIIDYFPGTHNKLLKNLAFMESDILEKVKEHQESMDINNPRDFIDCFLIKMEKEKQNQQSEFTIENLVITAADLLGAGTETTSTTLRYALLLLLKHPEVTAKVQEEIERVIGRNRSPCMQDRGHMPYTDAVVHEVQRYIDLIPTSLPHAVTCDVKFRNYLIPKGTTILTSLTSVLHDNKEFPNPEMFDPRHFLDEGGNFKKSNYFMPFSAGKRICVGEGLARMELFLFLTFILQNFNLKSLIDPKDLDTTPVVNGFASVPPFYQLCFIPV
# Sequence of Cytochrome P450 2D6 (Homo sapiens) (P10635 whole entry, looked up): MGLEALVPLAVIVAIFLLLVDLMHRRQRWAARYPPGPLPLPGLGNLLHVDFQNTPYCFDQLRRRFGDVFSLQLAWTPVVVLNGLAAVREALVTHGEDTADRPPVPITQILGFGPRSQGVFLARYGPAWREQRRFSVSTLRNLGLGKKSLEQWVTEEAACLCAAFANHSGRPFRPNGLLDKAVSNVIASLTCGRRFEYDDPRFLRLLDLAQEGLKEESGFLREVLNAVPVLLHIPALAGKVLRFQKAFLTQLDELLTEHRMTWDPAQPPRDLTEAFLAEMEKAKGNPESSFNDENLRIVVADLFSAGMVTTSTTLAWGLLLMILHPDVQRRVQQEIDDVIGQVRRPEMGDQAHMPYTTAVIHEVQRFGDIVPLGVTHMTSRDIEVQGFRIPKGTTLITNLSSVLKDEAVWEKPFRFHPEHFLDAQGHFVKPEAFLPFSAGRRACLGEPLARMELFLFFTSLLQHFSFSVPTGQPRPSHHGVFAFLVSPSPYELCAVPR
# Sequence of Cytochrome P450 1A2 (Homo sapiens) (P05177 whole entry, looked up): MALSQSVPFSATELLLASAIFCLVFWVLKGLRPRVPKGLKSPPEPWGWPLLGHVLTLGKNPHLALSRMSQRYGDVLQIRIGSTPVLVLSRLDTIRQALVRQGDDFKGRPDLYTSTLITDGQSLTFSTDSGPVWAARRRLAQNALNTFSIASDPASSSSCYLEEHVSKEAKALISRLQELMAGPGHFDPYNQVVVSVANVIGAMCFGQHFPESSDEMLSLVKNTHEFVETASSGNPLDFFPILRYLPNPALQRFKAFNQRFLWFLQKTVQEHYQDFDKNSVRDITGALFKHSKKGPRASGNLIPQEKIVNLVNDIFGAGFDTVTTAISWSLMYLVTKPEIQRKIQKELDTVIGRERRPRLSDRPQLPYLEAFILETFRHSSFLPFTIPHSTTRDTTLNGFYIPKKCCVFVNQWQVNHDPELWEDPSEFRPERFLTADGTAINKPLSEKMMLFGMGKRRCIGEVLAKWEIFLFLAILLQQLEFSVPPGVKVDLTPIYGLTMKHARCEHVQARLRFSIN
Structure (SMILES),Potency [1] [µM],"activity change, negative = inhibition [2] [%]",Potency [3],"activity change, negative = inhibition [4] [%]","activity, negative = inhibition [5] [%]",Potency [6] [µM],outcome [7],Potency [8],Potency [9],Potency [10] [µM],"activity change, negative = inhibition [11]","activity change, positive = activation [12]",Potency [13]
CN[C@H](Cc1ccccc1)c1cccc(OC)c1O,> 11.4,4.57,inactive,10.1,-6.4,> 46,inactive,0.0398 µM (active),2 µM (active),–,–,–,–
Oc1ccc([C@H](O)[C@@H]2CCCCN2)cc1O,> 11.4,-22.3,inactive,–,8.8,> 46,inactive,–,–,> 9.22,1.46% [at 11.4 µM],–,–
NCCSC(c1ccccc1)c1ccccc1,> 11.4,6.46,1.58 µM (active),–,–,> 46,inactive,0.794 µM (active),1.26 µM (active),–,1.83% [at 11.4 µM],-39.5% [at 11.4 µM],–
C[C@@]12Cc3cnc(-c4ccccc4)nc3C[C@@H]1CC[C@@H]1[C@H]3CC[C@@](C)(O)[C@]3(C)CC[C@@H]12,> 11.4,5.09,–,-13.1,1.77,> 46,inactive,–,–,> 9.22,3.79% [at 11.4 µM],–,–
c1ccc(CCN2CCOCC2)nc1,> 11.4,-2.6,–,11.7,4.66,> 46,inactive,–,–,> 9.22,1.44% [at 11.4 µM],–,–
O=C(O)c1cc(N=Nc2ccc([As](=O)(O)O)cc2)ccc1O,> 11.4,6.37,inactive,–,-0.258,> 46,inactive,inactive,inactive,–,2.47% [at 11.4 µM],–,–
[N-]=[N+]=CC(=O)CC[C@H](N)C(=O)O,> 11.4,6.38,inactive,–,6.39,> 46,inactive,–,–,> 9.22,31.7% [at 11.4 µM],–,–
CC(C)=C[C@H]1[C@@H](C(=O)OCc2cc3c(cc2Cl)OCO3)C1(C)C,> 11.4,-2.25,0.794 µM (active),–,0.513,> 46,inactive,–,1.58 µM (active),> 9.22,–,-75% [at 11.4 µM],0.316 µM (active)
O=C(O)[C@@H](O)[C@@H](O)[C@@H]1[O][Sb][O][C@@H]1CO,> 11.4,4.54,–,5.74,1.94,–,inactive,–,–,> 9.22,1.63% [at 11.4 µM],–,–
